Publication PMC7862700, “An all-to-all approach to the identification of sequence-specific readers for epigenetic DNA modifications on cytosine”

Legend:
Test in all cases: DAPPL (digital affinity profiling via proximity ligation, sequencing); 10 mM Tris-HCl pH 7.5, 50 mM NaCl, 1 mM DTT, 4% glycerol, room temperature, 30 min; GST-TFs on glutathione beads, 16-mer random dsDNA library, 0.1% formaldehyde crosslink after washing; high values mean tight binding
Conditions in all cases: protein: recombinant; tags: N-terminal GST; dsDNA, one strand shown
[1] = molecular target: ETV1 (Homo sapiens, UniProt P50549 1-477)
Summary of the method: (§1)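 Beads coated with glutathione captured GST-fused human transcription factors that had been expressed in yeast, and the factors were then given DNA barcodes and pooled with a tag-only sample. The pools were incubated with 200 nmole of a random double-stranded 16-mer DNA library in Tris/NaCl/DTT/glycerol buffer for 30 min at room temperature, washed, crosslinked with 0.1% formaldehyde and proximity-ligated with BsaI/T4 ligase at 37 °C for 1 h. PCR amplification and Illumina NextSeq500 sequencing came last. Binding signal is each hexamer's read frequency for a factor divided by its frequency for the tag-only sample.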

[2] = molecular target: T1, ERF (Homo sapiens, UniProt P50548 1-548)
T1 sequence: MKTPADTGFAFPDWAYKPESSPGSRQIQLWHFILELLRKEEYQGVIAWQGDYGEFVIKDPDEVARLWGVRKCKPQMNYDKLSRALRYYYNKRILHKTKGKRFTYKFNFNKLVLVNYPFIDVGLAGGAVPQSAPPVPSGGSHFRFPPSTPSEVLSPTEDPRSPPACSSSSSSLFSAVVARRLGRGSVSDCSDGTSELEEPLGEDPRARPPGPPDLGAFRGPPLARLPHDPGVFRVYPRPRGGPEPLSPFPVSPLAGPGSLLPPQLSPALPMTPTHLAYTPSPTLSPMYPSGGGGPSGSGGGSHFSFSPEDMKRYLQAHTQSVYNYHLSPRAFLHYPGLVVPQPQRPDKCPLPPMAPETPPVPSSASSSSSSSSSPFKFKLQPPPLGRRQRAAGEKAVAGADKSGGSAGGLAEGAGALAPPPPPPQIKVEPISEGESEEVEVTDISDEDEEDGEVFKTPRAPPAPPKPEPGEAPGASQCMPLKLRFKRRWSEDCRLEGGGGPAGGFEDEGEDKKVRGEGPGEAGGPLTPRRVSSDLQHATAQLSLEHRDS
Summary of the method: as §1

[3] = molecular target: T2, ETV3L (Homo sapiens, UniProt Q6ZN32 1-361)
T2 sequence: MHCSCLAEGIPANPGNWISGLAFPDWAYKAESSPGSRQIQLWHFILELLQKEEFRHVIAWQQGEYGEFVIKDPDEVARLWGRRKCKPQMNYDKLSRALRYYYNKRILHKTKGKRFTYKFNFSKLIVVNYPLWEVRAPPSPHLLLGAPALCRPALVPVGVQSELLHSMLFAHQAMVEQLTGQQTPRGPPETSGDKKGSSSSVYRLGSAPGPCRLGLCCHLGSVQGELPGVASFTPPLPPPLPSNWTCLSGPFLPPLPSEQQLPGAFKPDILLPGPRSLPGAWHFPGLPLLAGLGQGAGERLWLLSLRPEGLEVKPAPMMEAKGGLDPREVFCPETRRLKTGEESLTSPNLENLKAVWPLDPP
Summary of the method: as §1

[4] = molecular target: T3, ETS2 (Homo sapiens, UniProt P15036 1-469)
T3 sequence: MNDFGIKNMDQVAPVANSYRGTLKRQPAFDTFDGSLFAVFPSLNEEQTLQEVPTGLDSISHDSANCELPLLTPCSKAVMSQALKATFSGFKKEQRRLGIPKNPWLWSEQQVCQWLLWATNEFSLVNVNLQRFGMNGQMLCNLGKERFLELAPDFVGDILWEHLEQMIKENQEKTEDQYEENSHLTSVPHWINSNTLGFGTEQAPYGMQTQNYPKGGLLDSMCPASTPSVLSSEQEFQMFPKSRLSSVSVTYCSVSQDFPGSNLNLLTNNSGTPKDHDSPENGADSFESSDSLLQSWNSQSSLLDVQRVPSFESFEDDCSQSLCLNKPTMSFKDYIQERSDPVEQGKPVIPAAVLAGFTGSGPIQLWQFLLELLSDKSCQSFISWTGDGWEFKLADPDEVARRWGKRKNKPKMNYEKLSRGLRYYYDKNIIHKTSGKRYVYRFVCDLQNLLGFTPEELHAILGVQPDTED
Summary of the method: as §1

[5] = molecular target: T4, SPDEF (Homo sapiens, UniProt O95238 1-335)
T4 sequence: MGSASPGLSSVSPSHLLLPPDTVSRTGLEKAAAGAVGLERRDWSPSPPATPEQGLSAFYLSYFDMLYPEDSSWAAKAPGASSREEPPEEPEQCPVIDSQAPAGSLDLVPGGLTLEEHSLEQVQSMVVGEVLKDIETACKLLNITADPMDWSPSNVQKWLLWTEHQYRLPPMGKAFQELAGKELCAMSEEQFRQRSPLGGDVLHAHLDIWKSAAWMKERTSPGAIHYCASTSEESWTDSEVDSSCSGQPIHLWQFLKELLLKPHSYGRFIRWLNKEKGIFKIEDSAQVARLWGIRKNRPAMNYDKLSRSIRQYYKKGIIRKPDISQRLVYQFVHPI
Summary of the method: as §1

[6] = molecular target: T5, ETV7 (Homo sapiens, UniProt Q9Y603 1-341)
T5 sequence: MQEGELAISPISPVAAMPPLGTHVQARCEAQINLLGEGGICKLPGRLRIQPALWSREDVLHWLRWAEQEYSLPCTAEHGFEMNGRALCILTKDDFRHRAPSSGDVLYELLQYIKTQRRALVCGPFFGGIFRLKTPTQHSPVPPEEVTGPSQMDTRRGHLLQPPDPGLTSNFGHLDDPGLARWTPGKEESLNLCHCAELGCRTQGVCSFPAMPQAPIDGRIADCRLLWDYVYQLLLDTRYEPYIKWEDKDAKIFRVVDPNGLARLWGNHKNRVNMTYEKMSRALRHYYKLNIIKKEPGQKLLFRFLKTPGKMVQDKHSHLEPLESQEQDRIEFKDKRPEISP
Summary of the method: as §1

[7] = molecular target: T6, ELF5 (Homo sapiens, UniProt Q9UKW6-2 1-255)
T6 sequence: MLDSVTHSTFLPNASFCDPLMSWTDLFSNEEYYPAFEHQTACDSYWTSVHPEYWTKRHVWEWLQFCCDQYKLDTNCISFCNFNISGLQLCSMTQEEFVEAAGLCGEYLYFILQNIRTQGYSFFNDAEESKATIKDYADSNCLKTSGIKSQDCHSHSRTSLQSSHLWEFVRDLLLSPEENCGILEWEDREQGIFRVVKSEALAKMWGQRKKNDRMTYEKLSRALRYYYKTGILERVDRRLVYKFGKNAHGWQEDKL
Summary of the method: as §1

[8] = molecular target: T7, ETV3 (Homo sapiens, UniProt P41162-2 1-143)
T7 sequence: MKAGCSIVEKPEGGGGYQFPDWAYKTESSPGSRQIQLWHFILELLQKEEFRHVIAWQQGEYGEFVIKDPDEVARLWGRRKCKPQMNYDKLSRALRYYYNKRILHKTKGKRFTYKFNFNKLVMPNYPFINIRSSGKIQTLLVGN
Summary of the method: as §1

[9] = molecular target: ETV6 (Homo sapiens, UniProt P41212 1-452)
Summary of the method: as §1

Sequence of ETV1 (P50549 whole entry, the tested form may be a part): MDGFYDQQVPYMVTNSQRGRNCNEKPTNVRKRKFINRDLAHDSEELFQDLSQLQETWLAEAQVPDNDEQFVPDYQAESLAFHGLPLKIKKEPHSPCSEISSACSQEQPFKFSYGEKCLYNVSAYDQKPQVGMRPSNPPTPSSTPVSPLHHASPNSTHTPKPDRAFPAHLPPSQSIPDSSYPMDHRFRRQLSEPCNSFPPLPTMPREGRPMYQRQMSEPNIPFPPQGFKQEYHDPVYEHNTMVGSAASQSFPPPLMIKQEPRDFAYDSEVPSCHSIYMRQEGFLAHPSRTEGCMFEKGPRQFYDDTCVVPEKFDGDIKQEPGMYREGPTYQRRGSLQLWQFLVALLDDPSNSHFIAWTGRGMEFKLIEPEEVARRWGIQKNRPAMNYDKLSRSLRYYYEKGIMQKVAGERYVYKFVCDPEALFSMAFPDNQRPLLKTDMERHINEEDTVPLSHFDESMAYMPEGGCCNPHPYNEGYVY
Sequence of ETV6 (P41212 whole entry): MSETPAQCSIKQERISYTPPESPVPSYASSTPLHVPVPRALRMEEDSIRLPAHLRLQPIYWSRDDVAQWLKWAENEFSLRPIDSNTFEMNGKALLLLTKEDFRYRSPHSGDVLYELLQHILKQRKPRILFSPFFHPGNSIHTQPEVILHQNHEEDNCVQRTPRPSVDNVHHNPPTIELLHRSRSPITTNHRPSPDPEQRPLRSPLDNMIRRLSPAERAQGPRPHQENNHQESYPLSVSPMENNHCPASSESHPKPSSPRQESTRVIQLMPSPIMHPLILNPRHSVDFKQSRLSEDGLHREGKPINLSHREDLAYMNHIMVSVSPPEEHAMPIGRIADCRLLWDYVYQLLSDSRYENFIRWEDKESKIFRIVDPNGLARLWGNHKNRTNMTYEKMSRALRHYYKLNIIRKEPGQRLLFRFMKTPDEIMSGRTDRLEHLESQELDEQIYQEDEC

Sequence: ACCTCC
- binding signal [1]: 1.4 fold enrichment (6-mer frequency, TF over GST control)
- binding signal [2]: 1.35 fold enrichment (6-mer frequency, TF over GST control)
- binding signal [3]: 1.49 fold enrichment (6-mer frequency, TF over GST control)
- binding signal [4]: 1.41 fold enrichment (6-mer frequency, TF over GST control)
- binding signal [5]: 1.5 fold enrichment (6-mer frequency, TF over GST control)
- binding signal [6]: 1.4 fold enrichment (6-mer frequency, TF over GST control)
- binding signal [7]: 1.49 fold enrichment (6-mer frequency, TF over GST control)
- binding signal [8]: 1.33 fold enrichment (6-mer frequency, TF over GST control)
- binding signal [9]: 1.4 fold enrichment (6-mer frequency, TF over GST control)
